These results are taken from PubChem BioAssay (Tox21).

A short description of test [1]: Nuclear factor erythroid 2-related factor 2/antioxidant responsive element (Nrf2/ARE) small molecule agonists: luciferase reporter gene qHTS assay in human keratinocytes (AID 1919969). Note: nearly all actives have a fitted effect of over 35% in size. Note: potency is the fitted concentration of half-maximal effect.
Test [2] has as its target Gonadotropin-releasing hormone receptor (Homo sapiens) (UniProt P30968). Description: Human gonadotropin-releasing hormone receptor (GnRHR) small molecule agonists, calcium flux assay in GnRHR-HEK293 cells (AID 1920063). Note: nearly all actives have a fitted effect of over 35% in size. Note: potency is the fitted concentration of half-maximal effect. In short, it runs like this: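 HEK293 cells stably expressing human GnRHR were dye-loaded for 1 h at 37 C. Compound was added in agonist mode and fluorescence (Ex/Em 480/540) recorded kinetically for 3 min. Fifteen concentrations, triplicates.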

The target of test [3] is KiSS-1 receptor (Homo sapiens) (UniProt Q969F8). Description: Human kisspeptin (KISS1R) small molecule agonists, calcium flux assay in KISS1R-HEK293 cells (AID 1920064; active = well fitted activation curve with a large enough effect in the repeat runs). In a few lines: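 HEK293 cells stably expressing human KISS1R were loaded with calcium dye for 1 h at 37 C, then given compound; fluorescence (Ex/Em 480/540) was read kinetically for 3 min. Fifteen concentrations, triplicate.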
KiSS-1 receptor (Homo sapiens), sequence (Q969F8 whole entry, looked up): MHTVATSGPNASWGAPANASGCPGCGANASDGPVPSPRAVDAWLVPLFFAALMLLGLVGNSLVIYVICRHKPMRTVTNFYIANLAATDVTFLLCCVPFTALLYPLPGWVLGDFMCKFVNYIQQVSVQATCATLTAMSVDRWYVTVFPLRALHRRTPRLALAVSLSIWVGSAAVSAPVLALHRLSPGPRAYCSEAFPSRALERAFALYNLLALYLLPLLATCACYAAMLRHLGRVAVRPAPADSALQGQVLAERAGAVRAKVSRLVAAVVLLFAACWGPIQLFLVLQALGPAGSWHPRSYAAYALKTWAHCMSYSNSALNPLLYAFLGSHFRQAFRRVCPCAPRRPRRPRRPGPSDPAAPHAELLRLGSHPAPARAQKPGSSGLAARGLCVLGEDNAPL

A short description of test [4]: G protein-coupled receptor (GPCR) small molecule agonists, calcium flux assay: HEK293 wild type cell line counter screen (AID 1920065). In short, it runs like this:
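Wild-type HEK293 cells plated 18 h, loaded with calcium dye 1 h at 37 C, then compounds added in agonist mode (ATP as positive control). Kinetic fluorescence Ex/Em 480/540 recorded 3 min at 1 sec intervals; 15 concentrations, triplicate.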

Test [5] in a line: p53 small molecule agonists, cell-based qHTS assay with rat liver microsomes (AID 1963578). In a few lines:
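Metabolic activation is supplied by rat liver microsomes with NADPH (each 0.5 mg/mL final). p53RE-bla cells incubate with compound 16 h at 37 C; reporter activity is measured by LiveBLAzer fluorescence.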

Test [6] can be described thus: p53 small molecule agonists, cell-based qHTS assay with rat liver microsomes: qHTS cell viability counter screen (AID 1963580). Note: nearly all actives have a fitted effect of over 45% in size. In short, it runs like this:
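Intracellular ATP, by CellTiter-Glo luminescence, defines viability. HCT-116 p53RE-bla cells, 4,000 per well, were compound-treated in the presence of rat liver microsomes and NADPH for 16 h at 37 C.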

A short description of test [7]: p53 small molecule agonists, cell-based qHTS assay: qHTS cell viability counter screen (AID 1963581). Note: nearly all actives have a fitted effect of over 45% in size. In a few lines: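 p53RE-bla HCT-116 cells, compounds added 5 h after plating and incubated 16 h at 37 C. Cytotoxicity measured in the same wells as intracellular ATP by CellTiter-Glo luminescence after 30 min at room temperature.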
A short description of test [8]: p53 small molecule agonists, cell-based qHTS assay (AID 1963582; active = well fitted activation curve with a large enough effect in the signal ratio in the repeat runs, not every such curve was filed as active; the % refers to the signal ratio). In short, it runs like this: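 p53RE-bla reporter cells, compounds added in DMSO after 5 h plating, incubated 16 h at 37 C. Beta-lactamase read via 2 h room-temperature LiveBLAzer B/G FRET substrate, fluorescence intensity.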
Test [9] has as its target 5-hydroxytryptamine receptor 2A (Homo sapiens) (UniProt P28223). Description: 5-hydroxytryptamine receptor 2A (HTR2A) small molecule antagonists, cell-based qHTS assay (AID 1963586). Note: nearly all actives have a fitted effect of over 45% in size. In a few lines:
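Antagonist-mode intracellular calcium assay: DOI (4 nM) added after 5 min compound pre-incubation at room temperature to dye-loaded HTR2A-CHO cells. Fluorescence followed for 3 min, sampled every second.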

Test [10] has the same target. As to the kind of experiment: 5-hydroxytryptamine receptor 2A (HTR2A) small molecule agonists, cell-based qHTS assay (AID 1963587). Note: nearly all actives have a fitted effect of over 30% in size. Note: potency is the fitted concentration of half-maximal effect. In short, it runs like this: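 Kinetic calcium-flux fluorescence (2 min, 1 sec intervals) after compound addition in agonist mode. HTR2A-CHO cells were cultured 18 h, then dye-loaded 1 h at 37 C.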
In test [11] the target is Muscarinic acetylcholine receptor M1 (Homo sapiens) (UniProt P11229). Description: Cholinergic receptor muscarinic 1 (CHRM1) small molecule antagonists, cell-based qHTS assay (AID 1963588). Note: nearly all actives have a fitted effect of over 40% in size. In a few lines:
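CHRM1-CHO calcium-flux assay, antagonist mode. Cells were seeded 18 h, dye-loaded 1 h at 37 C and given compound for 5 min at RT, then acetylcholine was added at 50nM. FDSS fluorescence was read 3 min; 15 concentrations, three runs.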

For test [12] the target is unchanged. As to the kind of experiment: Cholinergic receptor muscarinic 1 (CHRM1) small molecule agonists, cell-based qHTS assay (AID 1963589). Note: nearly all actives have a fitted effect of over 35% in size. In short, it runs like this: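 CHO cells stably expressing human CHRM1 were loaded with calcium dye for 1 h at 37 C, then compound was added in agonist mode. Intracellular calcium fluorescence was followed kinetically at 1 s intervals. Fifteen concentrations were tested in three independent runs.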

A short description of test [13]: cAMP Responsive Elements (CRE) small molecule agonists, cell-based qHTS assay (AID 1963590). In short, it runs like this: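 CRE-bla HEK 293T cells, 2,000/well in DMEM with 10% dialyzed FBS and 25 mM HEPES, pre-incubated 18 h at 37 C, then exposed to compound 3 h at 37 C. Beta-lactamase reporter read with LiveBLAzer B/G FRET substrate after 2 h at room temperature.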

Test [14] in a line: cAMP Responsive Elements (CRE) small molecule antagonists, cell-based qHTS assay (AID 1963591; active = well fitted inhibition curve with a large enough effect in the signal ratio in the repeat runs, not every such curve was filed as active; the % refers to the signal ratio). In a few lines:
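CRE-bla HEK293T cells plated 18 h, then given compound plus NKH477 at 0.25 uM final for 3 h at 37C. Beta-lactamase reporter read with LiveBLAzer B/G FRET substrate after 2 h at room temperature.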

Test [15] addresses Beta-2 adrenergic receptor (Homo sapiens) (UniProt P07550). Description: Adrenergic beta2 receptor (ADRB2) small molecule antagonists, cell-based qHTS assay (AID 1963592). Note: series mostly up to about 92 µM; nearly all actives have a fitted effect of over 50% in size. In a few lines: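 Cells (CHO, stable ADRB2 overexpression) incubated 18-20hr at 37C; compounds added from DMSO; agonist mix (1nM isoproterenol, 100uM IBMX, 25uM Ro-20-1724) added; 0.5hr RT; d2-cAMP and anti-cAMP-cryptate added; 1hr RT; 665/615 nm read.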

For test [16] the target is unchanged. As to the kind of experiment: Adrenergic beta2 receptor (ADRB2) small molecule agonists, cell-based qHTS assay (AID 1963593).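 Note: CHO cells stably overexpressing human ADRB2.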 In short, it runs like this:
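CHO cells stably over-expressing ADRB2 were plated overnight at 37C, then dosed with compounds plus a stimulation mix containing 100uM IBMX and 25uM Ro-20-1724 for 0.5hr at room temperature. cAMP was measured by HTRF competition, 1hr.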

In test [17] the target is D(2) dopamine receptor (Homo sapiens) (UniProt P14416). As to the kind of experiment: Dopamine D2 receptor (DRD2) small molecule agonists, cell-based qHTS assay (AID 1963594). Note: nearly all actives have a fitted effect of over 35% in size. In a few lines: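 cAMP accumulation in DRD2-HEK293 cells measured by HTRF after 1 h detection; compounds added 10 min before NKH477 (200nM […]) forskolin-analogue stimulation, 30 min at room temperature, with Ro20-1724 present at 0.1 mM final.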
D(2) dopamine receptor (Homo sapiens), sequence (P14416 whole entry, looked up): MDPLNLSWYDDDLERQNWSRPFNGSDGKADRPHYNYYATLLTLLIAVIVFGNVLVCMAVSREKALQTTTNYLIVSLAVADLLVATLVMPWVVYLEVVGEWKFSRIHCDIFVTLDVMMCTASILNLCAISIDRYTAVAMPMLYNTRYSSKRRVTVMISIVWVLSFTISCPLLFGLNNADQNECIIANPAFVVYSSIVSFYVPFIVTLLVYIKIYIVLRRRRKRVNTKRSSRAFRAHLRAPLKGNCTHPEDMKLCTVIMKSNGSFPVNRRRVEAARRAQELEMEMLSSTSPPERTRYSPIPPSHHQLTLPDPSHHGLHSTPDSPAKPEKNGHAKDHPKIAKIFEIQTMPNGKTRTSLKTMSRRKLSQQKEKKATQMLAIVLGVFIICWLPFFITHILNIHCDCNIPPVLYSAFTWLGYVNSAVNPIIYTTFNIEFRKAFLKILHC

Test [18] shares this target. Description: Dopamine D2 receptor (DRD2) small molecule antagonists, cell-based qHTS assay (AID 1963595; active = well fitted inhibition curve with a large enough effect in the signal ratio in the repeat runs, with a control signal flat; the % refers to the signal ratio; note: potency is the fitted concentration of half-maximal effect). In short, it runs like this: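 HEK293 cells stably expressing DRD2, preincubated with 0.1 mM Ro20-1724 and compounds 10 min, were stimulated with 200 nM NKH477 plus 12 nM quinpirole for 30 min at room temperature; cAMP measured by HTRF (665/620 nm).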
Test [19] is described as follows: p53 small molecule agonists, cell-based qHTS assay with human liver microsomes: qHTS cell viability counter screen (AID 1963579). Note: nearly all actives have a fitted effect of over 45% in size. In short, it runs like this: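 After the 460/530 nm beta-lactamase read, CellTiter-Glo was added to the same wells and luminescence measured after 30 min at room temperature, giving viability of p53RE-bla cells treated 16 h with compounds plus microsomes and NADPH.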

The nature of test [20]: p53 small molecule agonists, cell-based qHTS assay with human liver microsomes (AID 1963577).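 Note: p53 response element beta-lactamase reporter cells with liver microsomes plus NADPH.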 In a few lines:
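Steps: plate p53RE-bla cells, incubate 5 h at 37 C; add compound in DMSO; add microsomes (0.5 mg/mL final) and NADPH (0.5 mg/mL final); incubate 16 h at 37 C; add LiveBLAzer, 2 h RT; read fluorescence.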

Molecules are shown by their SMILES. “And” between values parts separate entries of the source, which are not always exact repeats. Identical values can stand only once. Inconclusive results are not listed. The source made the active and inactive calls. Unless noted, calls come from the whole dose curve.

Muscarinic acetylcholine receptor M1 (Homo sapiens), sequence (P11229 whole entry, looked up): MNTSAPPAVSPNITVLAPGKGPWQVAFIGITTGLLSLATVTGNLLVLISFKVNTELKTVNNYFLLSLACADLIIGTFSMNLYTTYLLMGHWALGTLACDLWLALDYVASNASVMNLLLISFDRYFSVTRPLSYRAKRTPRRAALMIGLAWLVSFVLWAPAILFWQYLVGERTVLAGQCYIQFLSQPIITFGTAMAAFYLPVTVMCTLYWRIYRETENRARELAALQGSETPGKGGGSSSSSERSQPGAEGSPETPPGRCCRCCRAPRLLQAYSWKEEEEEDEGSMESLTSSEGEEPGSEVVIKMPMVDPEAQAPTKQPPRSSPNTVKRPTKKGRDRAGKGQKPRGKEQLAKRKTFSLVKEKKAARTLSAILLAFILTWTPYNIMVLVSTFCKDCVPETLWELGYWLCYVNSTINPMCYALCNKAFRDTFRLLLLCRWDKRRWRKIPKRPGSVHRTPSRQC
Gonadotropin-releasing hormone receptor (Homo sapiens), sequence (P30968 whole entry, looked up): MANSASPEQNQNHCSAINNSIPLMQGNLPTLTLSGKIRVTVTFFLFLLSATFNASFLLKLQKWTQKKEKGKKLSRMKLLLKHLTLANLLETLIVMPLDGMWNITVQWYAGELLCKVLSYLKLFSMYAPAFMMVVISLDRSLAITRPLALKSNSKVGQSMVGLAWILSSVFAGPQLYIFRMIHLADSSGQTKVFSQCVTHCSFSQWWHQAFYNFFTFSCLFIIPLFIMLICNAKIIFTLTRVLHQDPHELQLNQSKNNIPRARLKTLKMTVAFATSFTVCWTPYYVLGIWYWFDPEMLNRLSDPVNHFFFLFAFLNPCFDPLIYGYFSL
Beta-2 adrenergic receptor (Homo sapiens), sequence (P07550 whole entry, looked up): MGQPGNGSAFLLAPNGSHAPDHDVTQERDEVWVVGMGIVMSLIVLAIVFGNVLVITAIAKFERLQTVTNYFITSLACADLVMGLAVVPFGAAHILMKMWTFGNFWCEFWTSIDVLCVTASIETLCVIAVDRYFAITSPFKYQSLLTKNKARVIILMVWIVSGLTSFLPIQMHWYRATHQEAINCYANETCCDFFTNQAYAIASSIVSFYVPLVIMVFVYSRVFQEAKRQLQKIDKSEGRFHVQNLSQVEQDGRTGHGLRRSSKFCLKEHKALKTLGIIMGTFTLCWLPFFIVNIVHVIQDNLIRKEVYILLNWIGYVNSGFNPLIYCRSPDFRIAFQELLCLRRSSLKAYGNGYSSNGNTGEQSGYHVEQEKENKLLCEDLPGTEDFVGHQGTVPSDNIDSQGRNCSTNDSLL
5-hydroxytryptamine receptor 2A (Homo sapiens), sequence (P28223 whole entry, looked up): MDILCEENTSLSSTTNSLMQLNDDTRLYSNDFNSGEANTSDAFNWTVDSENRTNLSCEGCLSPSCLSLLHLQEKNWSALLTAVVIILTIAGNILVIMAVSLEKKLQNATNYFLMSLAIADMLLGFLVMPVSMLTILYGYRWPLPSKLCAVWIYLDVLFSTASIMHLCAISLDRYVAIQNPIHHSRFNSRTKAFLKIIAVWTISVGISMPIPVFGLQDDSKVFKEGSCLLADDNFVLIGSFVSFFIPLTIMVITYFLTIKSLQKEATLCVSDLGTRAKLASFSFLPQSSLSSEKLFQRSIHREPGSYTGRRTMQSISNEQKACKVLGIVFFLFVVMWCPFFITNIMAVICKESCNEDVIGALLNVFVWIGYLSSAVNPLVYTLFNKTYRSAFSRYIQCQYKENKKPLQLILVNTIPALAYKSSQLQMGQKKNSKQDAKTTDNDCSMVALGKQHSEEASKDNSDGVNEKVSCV

With `[Cl][Sb]([Cl])[Cl]`, the Potency in [1] was 27.3 µM (active). Besides, the Potency entry in [2], in test [3], in test [4], in [5], in test [6] and in test [7] was “inactive” in each case. The Potency result in test [8], in test [9], in test [10], in [11], in test [12] and in test [13] was “inactive” each time. Besides, the Potency entry in [14], in [15], in [16], in [17] and in test [18] was “inactive” throughout.
`CC(C)(O)c1cnn2c(-c3ccc(F)c(-c4c(F)cccc4C#N)c3)cnc2n1`: the Potency entry in [1], in test [3], in test [4], in test [19], in test [6] and in test [7] was “inactive” each time. Moreover, the Potency entry in [9], in test [11], in [12], in test [15], in test [16] and in test [18] was “inactive” in each case. The figures for the Potency in [2] and in test [10] were 38.9 µM (active) and 54.9 µM (active), respectively.
As to `O=C(Nc1ccccc1)Nc1ccnc(Cl)c1`, the Potency entry in test [1], in test [2], in test [3], in test [4], in test [5] and in [19] was “inactive” each time. The Potency entry in test [6], in test [10], in test [11], in test [12], in test [15] and in [16] was “inactive” in each case. Also, the Potency result in test [17] and in test [18] was “inactive” each time.
Take `CCCCNC(=O)OCC#CI`: the Potency in [1] is 24.2 µM (active) and 24.3 µM (active); in [18], 68.6 µM (active). Moreover, the Potency result in [3], in test [4], in test [20], in test [5], in test [19] and in test [6] was “inactive” in each case. Moreover, the Potency result in test [7], in [9], in [11], in test [12], in test [15] and in [16] was “inactive” throughout.
With `CCCC[P+](CC)(CCCC)CCCC` (tested in a mixture with another compound), the Potency result in test [1], in test [3], in test [4], in [20], in [5] and in test [19] was “inactive” each time. The Potency entry in test [6], in [7], in test [8], in test [9], in test [10] and in test [11] was “inactive” each time. For the same molecule, the Potency entry in test [12], in test [14], in test [15], in [17] and in test [18] was “inactive” in each case.
For `BrC(Br)C(Br)(Br)Br`, the Potency entry in test [1], in test [3], in test [4], in [20], in test [5] and in test [19] was “inactive” throughout. Besides, the Potency entry in test [6], in test [7], in test [9], in test [11], in test [12] and in [15] was “inactive” in each case. Besides, the Potency result in test [17] and in test [18] was “inactive” each time. In addition, the Potency in [10] was 55.3 µM (active).
For the molecule `NNCCO`, the Potency entry in test [1], in test [2], in [4], in [19], in [9] and in test [10] was “inactive” each time. Also, the Potency result in [11], in [12], in test [13], in [14], in test [15] and in [16] was “inactive” each time. For the same molecule, in [17], the Potency result is “inactive”.
For `CC(=O)c1cc(C(C)(C)C)cc2c1CCC2(C)C`, the Potency result in [1], in test [2], in test [3], in test [20], in [19] and in test [6] was “inactive” in each case. Also, the Potency result in [7], in [8], in test [9], in [10], in test [11] and in [12] was “inactive” throughout. The Potency result in test [13], in test [14], in [16], in test [17] and in [18] was “inactive” in each case.
On to `CC(C)CBr`, for which the Potency result in [1], in [3], in test [4], in test [5], in test [7] and in test [8] was “inactive” throughout. For the same molecule, the Potency entry in test [9], in [10], in [11], in [12], in test [13] and in test [14] was “inactive” each time. Further, the Potency result in test [15] and in [18] was “inactive” throughout.
